Measurements reported in PubChem BioAssay (NCATS).
“And” between values parts separate entries of the source, which are not always exact repeats. Equal values may be shown once. Results filed as inconclusive are left out. Entries that show only a call come without a potency. The source made the active and inactive calls. The call rests on the fitted dose curve; in most records, active means well fitted inhibition curve with a large enough effect; inconclusive means small, poorly fitted or top-dose-only effect; inactive means flat fitted curve, though single readings scatter.

Test: Confirmatory screen GU Rhodamine qHTS for Zika virus inhibitors qHTS (AID 1347157); further: nearly all actives have a fitted effect of over 70% in size
Conditions: purified enzyme assay, Rhodamine110 substrate fluorescence, 15 min; series mostly up to 114 µM
Source text: Avindra Nath, Ph.D., National Institute of Neurological Disorders and Stroke (NINDS), Bethesda, MD
Radhakrishnan Padmanabhan, Ph.D., Georgetown University (GU), Washington D.C.
Zika Virus causes congenital defects, including microcephaly and is associated with Guillain-Barre syndrome, eningoencephalitis and myelitis in infected adult. […] Using a target-based approach, we hope to establish a screening paradigm to uncover novel, cell-active NS2B-NS3 protease (Zika Virus) specific inhibitors from NCATS' collection of small molecules using qHTS.
Four assay panel was created to identify potential Zika Virus inhibitors. Namely, (1) GU unlinked NS2B-NS3 AMC tagged protease qHTS, (2) GU unlinked NS2B-NS3 Rhodamine tagged protease qHTS, (3) NINDS linked NS2B-NS3 AMC tagged protease qHTS, (4) NINDS linked NS2B-NS3 Rhodamine tagged protease qHTS. Active compounds were re-acquired and re-screened to confirm inhibition. Inhibitors were further screened against various confirmatory and counterscreens in dose response format.
Early Translation Branch (ETB)
National Center for Advancing Translational Sciences (NCATS), Rockville, MD
National Institute of Health (NIH), Bethesda, Maryland
Padmanabhan lab provided the NS2B hydrophilic domain and NS3 protease domain in a noncovalent complex used for the unlinked assay. Control compound aprotinin is obtained from Thermo Scientific (#78432; Waltham, Massachusetts). Rhodamine110 substrate ([N-Cbz]-Nle-Lys-Arg-Arg-Rhod110-Arg-Arg-Lys-Nle-[N-Cbz]) was purchased from either Genscript or Bachem.
1536-well Protease (Rhodamine110 Substrate) Assay:
Briefly, 3 microL of enzyme (25 nM final concentration), in assay buffer (10 mM Tris-HCl pH 8.0 with 0.01% Tween 20) were dispensed into a 1,536-well solid-bottom black plate (Greiner Bio One, Monroe, NC). Twenty-three nL of compounds (final concentration range 7.28 nM to 114 microM) or control Aprotinin (final concentration range 3.47 nM to 114 microM) were transferred via Wako Pin-tool (Wako Automation, Richmond, VA). Samples were incubated (room temperature, protected from light) for 15 minutes followed by a 1 microL Rhodamine110 substrate addition (1.5 microM final concentration). Plates were then immediately read on a ViewLux High-throughput CCD imager (PerkinElmer, Waltham, MA) equipped with FITC fluorescence optics (480(20) nm excitation, 540(25) nm emission), then incubated (room temperature, protected from light) for 15 minutes (~15% conversion). The change in fluorescence intensity over the 15-minute reaction period was normalized against no-inhibitor and no-enzyme controls and the resulting percent inhibition data were fitted to a 4-parameter Hill equation. Aprotinin was used as intraplate control.
Potency means the concentration at half of the fitted maximal effect.

| Compound | Potency |
| --- | --- |
| Cc1ccc(C(=O)Nc2ccc(C(=O)OCc3cc(=O)n4c5c(sc4n3)CCCC5)cc2)cc1 | inactive |
| COc1ccc(S(=O)(=O)c2c(O)c(C)cc(NS(=O)(=O)c3ccc(Cl)cc3)c2C(C)C)cc1 | inactive |
| O=C(O)Cc1cc(I)c(Oc2cc(I)c(O)c(I)c2)c(I)c1 | inactive |
| O=C(OCc1cccc(C(F)(F)F)c1)c1ccc(-c2nnn(Cc3ccc(F)cc3)n2)cc1 | inactive |
| Cc1ccc(NC(=O)CSc2ncccc2C(=O)Oc2ccccc2Cl)cc1Cl | inactive |
| NC(Cc1cc(I)c(Oc2ccc(O)c(I)c2)c(I)c1)C(=O)O (stereo not given) | inactive |
| O=C(OCC#CCSc1nnc(-c2cccc3ccccc23)o1)c1ccc(F)cc1F | inactive |
| COc1ccc(S(=O)(=O)c2c(Nc3ccc(C)cc3)sc(C(=O)c3ccc4c(c3)OCO4)c2N)cc1 | inactive |
| COC(=O)c1ccc(NC(=O)CSc2ccc(-c3sc(-c4ccccc4)nc3C)nn2)cc1 | inactive |
| O=c1oc2ccc3ccccc3c2cc1-c1nnc(Nc2cccc(C(F)(F)F)c2)s1 | inactive |
| O=c1cc(-c2cc(O)c(O)c(O)c2)oc2cc(O)cc(O)c12 | 44.7 µM (active) |
| CC(C)c1nn2c(=O)cc(COC(=O)c3ccc(NC(=O)c4ccccc4Cl)cc3)nc2s1 | inactive |
| O=C(Nc1ccc(C(=O)OCc2cc(=O)n3nc(C4CC4)sc3n2)cc1)c1cccc(F)c1 | inactive |
| O=C(OCC#CCSc1nnc(-c2cccc3ccccc23)o1)c1sc2ccccc2c1Cl | inactive |
| O=C(Nc1ccc(C(=O)OCc2cc(=O)n3c4c(sc3n2)CCCC4)cc1)c1ccccc1 | inactive |
| O=C(OCC#CCSc1nnc(-c2cccc3ccccc23)o1)c1sc(Cl)c(Cl)c1Cl | inactive |
| O=C(CSc1ncccc1C(=O)Oc1ccccc1Cl)Nc1ccccc1Cl | inactive |
| O=C(Nc1cc(C(=O)Nc2ccc(S(=O)(=O)O)cc2S(=O)(=O)O)cc(C(=O)Nc2ccc(S(=O)(=O)O)cc2S(=O)(=O)O)c1)Nc1cc(C(=O)Nc2ccc(S(=O)(=O)O)cc2S(=O)(=O)O)cc(C(=O)Nc2ccc(S(=O)(=O)O)cc2S(=O)(=O)O)c1 | 2.24 µM (active) and 4.47 µM (active) |
| COCCOC(=O)c1c(C)n(S(=O)(=O)c2ccc(C)cc2)c2ccc(NS(=O)(=O)c3ccc(C)cc3)cc12 | inactive |
| CC(C)(O)c1ccccc1CC[C@H](SCC1(CC(=O)O)CC1)c1cccc(/C=C/c2ccc3ccc(Cl)cc3n2)c1 | 11.2 µM (active) |

| Compound | Potency |
| --- | --- |
| O=C1c2ccc(O)c(O)c2C(=O)c2c(O)ccc(O)c21 | 12.6 µM (active) |
| O=C(O)c1ccccc1-c1c2cc(I)c(=O)c(I)c-2oc2c(I)c(O)c(I)cc12 | 14.1 µM (active) |
| COc1ccc(-c2cc(=O)c3c(O)cc(O)c(-c4cc(-c5cc(=O)c6c(O)cc(O)cc6o5)ccc4OC)c3o2)cc1 | 25.1 µM (active) |
| Cc1csc2nc(COC(=O)c3ccccc3NC(=O)c3ccc(C(C)(C)C)cc3)cc(=O)n12 | inactive |
| COc1ccc(Nc2nnc(-c3ccc(C)c(S(=O)(=O)NCc4nc5ccccc5[nH]4)c3)c3ccccc23)cc1 | inactive |
| O=C(CNC(=O)c1ccccc1F)OCc1cc(=O)n2nc(C3CCCCC3)sc2n1 | inactive |
| N#C/C(=C\c1ccc(-c2ccc(Cl)c(C(=O)O)c2)o1)c1nc2ccccc2[nH]1 | 25.1 µM (active) |
| O=C(CNC(=O)c1ccccc1)OC(C(=O)Nc1cc(C(F)(F)F)ccc1Cl)c1ccccc1 (stereo not given) | inactive |
| COC(=O)c1ccccc1NC(=O)CSc1nc(-c2ccccc2)cc(C(F)(F)F)n1 | inactive |
| O=C(/C=C/c1ccc(C(F)(F)F)cc1)OC(C(=O)NC1CC1)c1ccccc1 (stereo not given) | inactive |
| CC1CCC2C(=CCC(O)C2(C)C)C1(C)Cc1c(O)cc(CO)c(C=O)c1O (stereo not given) | 24.3 µM (active) |
| O=C(NCc1ccc(Oc2ccccc2)cc1)c1nc(-c2cc(Br)c(O)c(Br)c2)no1 | 1.75 µM (active) |
| O=c1c(O)cc(C2Oc3cc(O)cc(O)c3CC2O)cc2c(C3Oc4cc(O)cc(O)c4CC3O)cc(O)c(O)c12 (stereo not given) | 12.6 µM (active) |
| O=C(OCC#CCSc1nnc(-c2cccc3ccccc23)o1)c1ccc(F)c(F)c1 | inactive |
| O=C(O)c1c(Br)c(Br)c(Br)c(Br)c1C1c2ccc(O)cc2Oc2cc(O)ccc21 | 12.6 µM (active) |
| O=C(OCC#CCSc1nnc(-c2cccc3ccccc23)o1)c1cccc(C(F)(F)F)c1 | inactive |
| CCOc1ccccc1NC(=O)c1ccc2oc(=O)c(S(=O)(=O)c3ccc(F)cc3)cc2c1 | inactive |
| COC(=O)c1ccc([C@H]2Nc3ccc(S(=O)(=O)Nc4ccc(C)cc4)cc3[C@H]3C=CC[C@H]32)cc1 | 25.1 µM (active) |
| O=C(COC(=O)c1cccc(NC(=O)c2ccc(Br)cc2)c1)c1ccc(Cl)cc1 | inactive |
| CN(CC(=O)N(Cc1ccc(C2CCCCC2)cc1)c1ccc(C(=O)O)cc1)S(=O)(=O)c1c(F)c(F)c(F)c(F)c1F | 3.5 µM (active) |
